A selection: hits, their analogues and other compounds. The true share with any hit is near 7.3%.
HCMV inh – blocks human cytomegalovirus replication | HFF cells, HCMV-luciferase reporter, 72 h; stronger effect = lower value | activity change, negative = inhibition, % at 57.5 µM | actives 4.5% (n = 410,000); in the data active = activity change below about -60%; inconclusive = no clear call, values can overlap the other calls; inactive = above about -39%
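HFF cells seeded 16 h at 37C, treated with compounds, infected with luciferase-reporter HCMV at MOI 1 PFU/cell; luciferase read at 72 h post infection, normalized to buffer-only and Salinomycin controls.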
Vaccinia Venus – inhibitors of vaccinia virus (Venus reporter). Vaccinia virus Venus reporter expression, fluorescence. Potency, µM (titrated, usually from 36.5 µM), inactives show at the top dose activity change, negative = inhibition, most hits filed as inhibitors. actives 0.46% (n = 330,000); calls by dose curve; tested in A549 cells; note: potency is the fitted concentration of half-maximal effect; nearly all actives have a fitted effect of over 30% in size
VACV mCherry inh – inhibitors of vaccinia virus infection (mCherry reporter signal); Vaccinia virus mCherry reporter infection, fluorescence; Potency, µM (doses to about 36.5 µM), without a hit: at the top dose activity change, negative = inhibition, usual class: inhibitors; actives 0.63% (n = 310,000); calls by dose curve; tested in A549 cells; note: potency is the fitted concentration of half-maximal effect; nearly all actives have a fitted effect of over 35% in size
HCV inh – blocks hepatitis C virus; Huh7.5.1 HCVcc-Cre infection, luciferase reporter, 44 h; Potency, µM (highest dose often 41.8 µM), without a hit: top-dose activity change, negative = inhibition, actives largely listed as inhibitors; actives 3.4% (n = 340,000); AID 651820; active = well fitted inhibition curve with a large enough effect; inconclusive = small, poorly fitted or top-dose-only effect, or another doubt; inactive = no such curve, though single readings can be large or run the other way; note: potency is the fitted concentration of half-maximal effect
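A cell-based infection assay in which seeded cells (1,000 per well) receive test compound after 4 h, are inoculated with HCVcc-Cre at approximately 0.5 moi, and are incubated 44 h before luminescence detection.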
FMDV antiviral – foot and mouth disease virus antiviral activity; FMDV antiviral cell-based qHTS; Potency, µM (series often up to 57.9 µM), for the others: at the highest dose activity change, negative = inhibition, most hits filed as inhibitors; actives 1.2% (n = 410,000); AID 1159524; calls by dose curve; tested in HEK293T cells; note: read-out not given here; potency is the fitted concentration of half-maximal effect; nearly all actives have a fitted effect of over 45% in size
An asterisk follows results filed as active; i = inactive; ? = inconclusive; / = no result given; [ ] = another dose, or the depositor's remark. % is set by controls: 0 for no effect and ±100 for the full control effect.

SMILES | HCMV inh | Vaccinia Venus | VACV mCherry inh | HCV inh | FMDV antiviral
CCCCCCN1C[C@@H](n2cc(-c3ccc(F)cc3)nn2)[C@H](O)C[C@@H]1c1ccc(Cl)cc1 | -95* | ? | ? | / | ?
O=C(Nc1ccc(N2CCOCC2)cc1)c1cc2c(s1)CCCC2 | ? | -28% | -19% | 4µM* | -4%
N#CC(C#N)=C1c2cc(S(=O)(=O)NCCO)ccc2-c2ccc(S(=O)(=O)NCCO)cc21 | -37 | -8%[7.34 µM] | i[7.34 µM] | 11% | -17%
CCOC(=O)Cc1csc(NC(=S)NC(=O)c2ccc(Cl)cc2)n1 | -84* | -7% | / | -5% | 3%
COc1ccc(C23CC4CC(CC(C4)C2)C3)cc1C(=O)NCCN(C)C | -70* | / | / | -6% | -19%
CCC(CC)C(=O)NCc1nc2cccnc2n1Cc1ccc(F)cc1 | ? | -13% | -15% | / | -4%
O=C(Nc1cc(C(F)(F)F)ccc1Cl)c1cnn(-c2ccccc2)c1-n1cccc1 | -37 | -28% | ? | / | 32µM*
C[C@H]1CNC(=O)c2c(C(=O)NC3CCN(C(=O)OC(C)(C)C)CC3)ncn21 | -4 | 3% | 4% | / | -6%
COc1ccc2c3c(cccc13)C(=O)N(O)C2=O | -60* | ? | -24% | ? | -12%
CCCOc1cccc(-c2cc(C(=O)NN)c3ccccc3n2)c1 | -28 | -11% | -29% | 14% | ?
CC1CCN(c2ccccc2NC(=O)c2ccc(C#N)cc2F)CC1 | -27 | -12% | -6% | 10µM* | -21%
C/C(=N/NC(=O)CNC(=O)COc1cccc(C)c1)c1ccco1 | 1 | -12% | i | 28% | 2%
CCc1c(C#N)c(SCCC(=O)Nc2ccc(F)cc2)nc2c1C(=O)CC(C)(C)C2 | -96* | ? | / | 11µM* | 28µM*
COc1ccc(-c2cc(C)no2)cc1S(=O)(=O)N1CCN(c2ccccn2)CC1 | -18 | -19% | -4% | 13µM* | ?
COc1ccc(CCNC(=O)c2ccc(Cl)c(S(=O)(=O)N(C)c3ccccc3)c2)cc1 | -68* | ? | -22% | 3.5µM* | 28µM*
Oc1ccc(/C=N/Nc2ccnc3cc(Cl)ccc23)cc1O | -60* | -11% | ? | ? | -3%
COc1ccccc1NC1=C(NC(C)=O)C(=O)c2ccccc2C1=O | -66* | / | / | ? | 6%
CCn1cc(C2=NC(C)(C)CO2)c2ccccc21 | 49 | / | / | 3.2µM* | 25%
COCCN1C(=O)COCc2cc(-c3ccc4c(c3)OCO4)ccc21 | 26 | / | / | / | /
COC(=O)Cc1c(CSc2ccccc2)oc2ccc(O)c(CN(C)C)c12 | ? | -17% | -19% | ? | -21%
CCOCCn1c(CN(C)Cc2ccccc2)nc2c1c(=O)n(C)c(=O)n2C | 19 | -12% | i | -24% | 0%
OCCCNc1ncnc2sc(-c3ccccc3)cc12 | -36 | -24% | -14% | ? | ?
CS(=O)(=O)c1ccc(Cl)c(NC(=O)c2cccc(-n3cnnn3)c2)c1 | -9 | -10% | i | 3% | ?
COc1cccc(C=C(C(C)=O)C(=O)c2ccccc2)c1 | 4 | -12% | -6% | / | 20µM*
CCOc1cc(C(=O)Nc2ccc3nc(N4CCN(C)CC4)cc(C)c3c2)cc(OCC)c1OCC | -66* | -23% | i | / | -29%
SMILES | HCMV inh | Vaccinia Venus | VACV mCherry inh | HCV inh | FMDV antiviral
COc1ccc2cc(S(=O)(=O)N3CCCCC3)ccc2c1S(=O)(=O)N1CCCCC1 | -72* | -15% | i | ? | ?
CCCCNc1cc(C)nc(NCc2ccccc2)n1 | / | ? | -19%[1.46 µM] | ? | ?
COc1cccc(CNC(=S)NC2CCCC2)c1 | -61* | -7% | -9% | ? | 15%
CNc1nc2c(c(=O)n(C)c(=O)n2C)n1Cc1ccccc1 | -65* | / | / | ? | ?
COc1ccc(C2C(=O)N(C3CCCCCC3)CC(=O)N2Cc2ccccc2)cc1 (centres undefined) | -67* | -9% | 0% | / | -29%
COc1ccc(S(=O)(=O)N2CCC(C(=O)Nc3ccc(Oc4ccccc4)cc3)CC2)cc1OC | -13 | -17% | -28% | / | -16%
